Here are results for 31 compounds from PubChem BioAssay (Tox21).

Molecules are shown by their SMILES. Results filed as inconclusive are left out. Active and inactive are the calls of the source. Calls follow the shape of the dose curve; as a rule, active = well fitted curve in the direction sought with a large enough effect in the repeat runs; inconclusive = weak or mixed curves; inactive = no such curve, though single readings can be large; an effect the other way counts as inactive or inconclusive.
% is scaled to controls: 0 for no effect and ±100 for the full control effect.

A short description of the first assay: qHTS assay to identify small molecule antagonists of the retinoid acid receptor (RAR) signaling pathway - cell viability counter screen (AID 1159551). Also: nearly all actives have a fitted effect of over 35% in size. The settings on record: C3RL4 cells viability, ATP luminescence (CellTiter-Glo), 6 h; series mostly up to 92.4 µM; activity change, negative = cytotoxicity: at the top concentration. The procedure, abridged: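 ATP-based viability, C3RL4 cells, 6 h at 37 C with 1 uM final retinol co-added after compound; luminescence read 30 min post CellTiter-Glo, RT.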
In the case of `CC(=O)OCC(=O)[C@@]1(OC(C)=O)[C@@H](C)C[C@H]2[C@@H]3C[C@H](F)C4=CC(=O)C=C[C@]4(C)[C@@]3(F)[C@@H](O)C[C@@]21C`, the “activity change, negative = cytotoxicity” value was -0.255% [at 42.5 µM] (inactive).
Same read-out and setting: the value for `O=C1c2ccccc2C(=O)c2c(O)ccc(O)c21` was -4.62% (inactive); that for `CCOC(=O)C(C)O` (stereo not given) was -1.33% (inactive).
As for `CC(C)(C)C(O)/C=C/c1ccc2c(c1)OCO2` (stereo not given), the “activity change, negative = cytotoxicity” value was 1.65% [at 42.5 µM] (inactive).
As for `C=C(C)c1ccccc1`, the “activity change, negative = cytotoxicity” value was 4.75% (inactive).
Still for that read-out and setting: the figure for `CCOc1ncc(F)c(=O)[nH]1` is 3.01% [at 42.5 µM] (inactive); for `CCCC(=O)OC(=O)CCC` it is 2.59% (inactive).
Same read-out and setting: the value for `O=C(O)CCC(=O)c1ccc(-c2ccccc2)cc1` was -1.34% [at 42.5 µM] (inactive); that for `COc1cc(NC(C)CCCN)c2ncccc2c1` (stereo not given) was -1.21% [at 42.5 µM] (inactive); that for `CCCCCCCCCCCCCCCC(=O)OCC` was 0.347% (inactive).
Same read-out and setting: the value for `CCCCCCC(O)CCCCCCCCCCC(=O)OC` (stereo not given) was -1.12% (inactive); that for `CC(=O)OCC(C)C` was 2.67% (inactive); that for `Cc1ccc2c(c1)CCCN2` was -0.263% (inactive).
As to `CCO[Si](C)(CCCOCC1CO1)OCC` (stereo not given), the “activity change, negative = cytotoxicity” value is -0.362% (inactive).
On the same count and under the same terms, the figure for `CCN(CC)CCNC(=O)c1cc(Cl)c(N)cc1OC` is -0.251% [at 42.5 µM] (inactive).
With `CC1CCCC(=O)C1=O` (stereo not given), the “activity change, negative = cytotoxicity” value is -0.873% (inactive).
Still for that read-out and setting: the value for `CC(C)C(=O)OCCOc1ccccc1` was 0.992% (inactive).

A further assay can be described thus: qHTS assay to identify small molecule antagonists of the retinoic acid receptor (RAR) signaling pathway (AID 1159552; also: nearly all actives have a fitted effect of over 50% in size). The note with it: C3RL4 RARE luciferase reporter, retinol-stimulated, 6 h; series mostly up to 92.4 µM; activity, negative = inhibition: at the top concentration. The procedure, abridged:
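RARE-luc C3RL4 cells; cpds + 1 uM (final) retinol, 6 hr, 37 C/5% CO2; luciferase reagent, 30 min RT, luminescence readout. Inhibitors of retinol-driven signal scored.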
A general note: Quantitative high-throughput screening tests each substance at several concentrations.
Turning to `CC1CCc2nccnc21` (stereo not given), the “activity, negative = inhibition” value was 1.24% (inactive).
Regarding `CNC1CCCN(c2c(F)cc3c(=O)c(C(=O)O)cn(C4CC4)c3c2OC)C1` (stereo not given), the “activity, negative = inhibition” value was 12.7% [at 42.5 µM] (inactive).
Take `CCCCOC(=O)CCCCC(=O)OCCCC`: the “activity, negative = inhibition” value is 2.94% (inactive).
Consider `CCc1ccc(C)cc1`, for which the “activity, negative = inhibition” value was 9.54% (inactive).
On the same count and under the same terms, the value for `CC(=O)OCC1=C(C(=O)O)N2C(=O)[C@@H](NC(=O)CSc3ccncc3)[C@H]2SC1` was 13.3% [at 42.5 µM] (inactive); that for `COC(CC(C)CCCC(C)(C)O)OC` (stereo not given) was -1.2% (inactive); that for `O=C(O)/C=C/c1ccc(O)c(O)c1` was 1.38% (inactive).
For the compound `O=C1NC(=O)c2cccc3cccc1c23`, the “activity, negative = inhibition” value was 47.7% (inactive).
For the compound `CCCCCCOC(=O)CCCCC`, the “activity, negative = inhibition” value was -4.5% (inactive).
Regarding `CCC(C)(C)C(=O)O`, the “activity, negative = inhibition” value was 4.61% (inactive).
In the case of `CC1=CC[C@@H]2C[C@H]1C2(C)C`, the activity, negative = inhibition is 70.7% [at 19 µM] (inactive).
On the same count and under the same terms, the value for `CCC1CCC(CCC(=O)O)C1` (stereo not given) was -3.87% (inactive); that for `c1ccc(CCCc2ccncc2)cc1` was 41.7% (inactive); that for `O=C(NS(=O)(=O)/C=C/c1ccccc1)c1ccc(F)cc1Cl` was 1.28% (inactive).
The same measure, in the same setting: the figure for `CC(=O)OCC(=O)[C@@]1(OC(C)=O)[C@@H](C)C[C@H]2[C@@H]3C[C@H](F)C4=CC(=O)C=C[C@]4(C)[C@@]3(F)[C@@H](O)C[C@@]21C` is 5.06% [at 42.5 µM] (inactive); for `O=C1c2ccccc2C(=O)c2c(O)ccc(O)c21` it is 3.9% (inactive).
For `CCOC(=O)C(C)O` (stereo not given), the “activity, negative = inhibition” value was 17.8% (inactive).
The same measure, in the same setting: the figure for `CC(C)(C)C(O)/C=C/c1ccc2c(c1)OCO2` (stereo not given) is 110% [at 42.5 µM] (inactive).
Consider `C=C(C)c1ccccc1`, for which the “activity, negative = inhibition” value was -4.8% (inactive).
In the case of `CCOc1ncc(F)c(=O)[nH]1`, the “activity, negative = inhibition” value is 2.11% [at 42.5 µM] (inactive).
Turning to `CCCC(=O)OC(=O)CCC`, the “activity, negative = inhibition” value was 16% (inactive).
On the same count and under the same terms, the value for `O=C(O)CCC(=O)c1ccc(-c2ccccc2)cc1` was 102% [at 42.5 µM] (inactive); that for `CCCCCCC(O)CCCCCCCCCCC(=O)OC` (stereo not given) was 2.43% (inactive); that for `CC(=O)OCC(C)C` was -14.8% (inactive).
Same read-out and setting: the value for `Cc1ccc2c(c1)CCCN2` was -0.869% (inactive).
As to `CCO[Si](C)(CCCOCC1CO1)OCC` (stereo not given), the “activity, negative = inhibition” value is -21.4% (inactive).
Still for that read-out and setting: the value for `CC1CCCC(=O)C1=O` (stereo not given) was 7.82% (inactive); that for `CC(C)C(=O)OCCOc1ccccc1` was 15.4% (inactive).
